# Measured values from the supplement of paper PMC3334620.
# Whole data set: some 33,000 sequences, median “E-score (-0.5 to 0.5)” near -0.043, cut for the highest 2% near 0.37. The sample as a whole holds a higher share of the highest values than the screen did.
# Target: T1, Upc2 (UniProt Q12151)
# T1 sequence: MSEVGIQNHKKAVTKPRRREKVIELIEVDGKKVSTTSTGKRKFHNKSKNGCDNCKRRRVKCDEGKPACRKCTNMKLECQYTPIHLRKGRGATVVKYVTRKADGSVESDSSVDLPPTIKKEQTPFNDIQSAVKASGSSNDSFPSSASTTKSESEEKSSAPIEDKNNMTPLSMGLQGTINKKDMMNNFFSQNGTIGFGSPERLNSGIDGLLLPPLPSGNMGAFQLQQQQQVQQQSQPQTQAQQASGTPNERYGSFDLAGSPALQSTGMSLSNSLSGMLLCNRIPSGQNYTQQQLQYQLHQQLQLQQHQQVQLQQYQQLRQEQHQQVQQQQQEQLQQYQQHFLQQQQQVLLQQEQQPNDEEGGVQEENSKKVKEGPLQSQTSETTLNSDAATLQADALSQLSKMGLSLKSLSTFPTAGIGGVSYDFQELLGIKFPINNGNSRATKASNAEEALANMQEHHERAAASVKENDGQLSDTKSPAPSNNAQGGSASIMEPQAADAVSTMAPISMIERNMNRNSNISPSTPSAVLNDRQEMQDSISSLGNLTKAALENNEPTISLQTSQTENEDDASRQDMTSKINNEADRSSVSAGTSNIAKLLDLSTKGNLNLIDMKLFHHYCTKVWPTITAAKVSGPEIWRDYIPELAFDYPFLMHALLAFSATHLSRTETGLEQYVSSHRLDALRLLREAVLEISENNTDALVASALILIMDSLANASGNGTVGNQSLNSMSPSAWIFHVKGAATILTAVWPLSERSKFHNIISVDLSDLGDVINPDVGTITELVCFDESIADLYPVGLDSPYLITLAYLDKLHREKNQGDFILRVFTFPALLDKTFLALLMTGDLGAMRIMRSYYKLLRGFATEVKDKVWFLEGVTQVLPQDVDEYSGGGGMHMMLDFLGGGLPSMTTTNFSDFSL
# Test: PBM E-score (8-mer binding enrichment) (E-score (-0.5 to 0.5)); higher = stronger / more preferred TF binding
# Settings: protein concentration: 200 nM; construct: GST-full length
# Experimental: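 Universal 'all 10-mer' protein binding microarrays (Agilent AMADID 015681) probed with GST-tagged S. cerevisiae TFs (full-length or DBD) made by in vitro transcription/translation (PURExpress), about 100-200 nM. Bound TF was detected with fluorescent anti-GST. Each ungapped 8-mer (which stands for itself and its reverse complement) is scored by the PBM enrichment score (E-score), a modified Wilcoxon-Mann-Whitney statistic from -0.5 to +0.5, computed with the Universal PBM Analysis Suite. Scale: above 0.35 generally sequence-specific binding.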
row,Sequence,PBM E-score
1,GTACGGAC,0.35
2,CGAAACGC,0.15
3,ACCATCTG,-0.225
4,TCGTACCA,0.476
5,AACGAAGC,0.408
6,AGTACCCA,-0.131
7,CCGTAAAA,0.374
8,AAATCTCC,-0.271
9,ACGAGCCC,0.358
10,AATCGTAT,0.44
11,CTAGGGAA,-0.179
12,GGTCTGCA,-0.156
13,CAACGATC,0.11
14,AAACGGGA,0.369
15,ATGGTATC,0.15
16,CTCTCCAA,-0.0403
17,ACCCGTCA,-0.119
18,CACCATGC,-0.295
19,AGTGAAAC,-0.0497
20,TACGTAGA,0.18
21,CTGTTTAC,0.142
22,ATCGACTG,0.0556
23,AGAAACGA,0.4
24,ACGAAACA,0.339
25,GTACGATA,0.445

row,Sequence,PBM E-score
1,CAAACGAC,0.464
2,GCGTACAA,0.324
3,ACTTTACG,0.409
4,CTGTTGGC,-0.209
5,ACGTCCCA,-0.208
6,ACGCAGTG,0.0743
7,GGTATACA,-0.0256
8,TATACGCA,0.449
9,CGTACCCC,0.391
10,CAATAAGG,-0.351
11,ACGGTACC,0.0672
12,ATCGTTTG,0.452
13,AGTTTCAT,0.0688
14,ATTGAACA,-0.0652
15,CGTTTACA,0.441
16,ATTAACGG,0.185
17,ATAAACGC,0.344
18,AGATACGC,0.201
19,AGTCGTTA,0.317
20,GTTTACAA,0.164
21,CTTCGTTC,0.457
22,AAGCCTAT,-0.0475
23,GGACGAGA,-0.00291
24,CCTGCCAA,-0.0976
25,ATCTAGCA,-0.206

row,Sequence,PBM E-score
1,AGGATGGG,0.00396
2,ACGACGTG,0.351
3,ACTCGTTG,0.198
4,GCCAAACA,-0.0676
5,CTGCGACC,-0.164
6,CATCGTGA,0.0225
7,GACTCGTA,0.436
8,ACGGTGGG,0.134
9,AAACGATG,0.458
10,GCTAAACC,0.03
11,AAAAAACG,0.186
12,ACAATGAT,-0.102
13,ACTCCAAG,-0.152
14,ATGTCGTG,-0.0693
15,CAGATGGC,-0.0004
16,GCACGTAC,0.227
17,GAATACGA,0.439
18,ACACCGAG,-0.024
19,CTAAGAGA,-0.0721
20,CTATACTC,0.0215
21,AGGGAACA,-0.22
22,GGAACGCA,0.174
23,ACGTTTAT,0.313
24,TAATCGGA,0.155
25,ACCCTCGC,0.0921

row,Sequence,PBM E-score
1,CGTGCGAA,0.214
2,ATGTTTAA,0.067
3,AGCATTAT,-0.183
4,CACAGATA,-0.136
5,AATATCTG,-0.124
6,ACGATACT,0.313
7,GGGTACGA,0.465
8,ACACGAGA,0.244
9,CCTGGGGC,-0.165
10,CTGTATAA,0.156
11,CTTTAAAG,-0.114
12,AACTGTAA,0.103
13,ACCAGAAT,-0.00733
14,CAAACGGA,0.318
15,CGCCTTGC,-0.288
16,CATACGTA,0.315
17,TCCGTAAA,0.357
18,GGTTGCTA,-0.126
19,AACGACCT,0.386
20,AATATACG,0.465
21,GTTCGTTA,0.403
22,CAGATTCC,-0.195
23,CATCGTAA,0.389
